Data on 37 compounds can be found in PubChem BioAssay (NCATS).

SMILES strings stand for the structures. Results filed as inconclusive are left out. Entries that show only a call come without a potency. Unmarked numbers belong to inactive results. The source made the active and inactive calls. The call rests on the fitted dose curve; in most records, active means well fitted curve in the direction sought with a large enough effect; inconclusive means small, poorly fitted or top-dose-only effect, or another doubt; inactive means no such curve, though single readings can be large; an effect the other way counts as inactive or inconclusive.

Experiment [1] deals with Zika virus NS2B-NS3 protease. The experiment is described as follows: Primary screen GU AMC qHTS for Zika virus inhibitors (AID 1347154). Further: nearly all actives have a fitted effect of over 70% in size. Further: potency means the concentration at half of the fitted maximal effect. Put shortly: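 Fluorogenic AMC-substrate cleavage by noncovalent NS2B-NS3 protease complex (25 nM, pH 8.0 Tris buffer with Tween 20) followed for 15 minutes at room temperature (~20% conversion). Percent inhibition from ex340/em450 signal change, fitted by 4-parameter Hill equation.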
On the technique in general: In qHTS, concentration-response curves come from the screen itself.

Experiment [2] in a line: qHTS of pediatric cancer cell lines to identify multiple opportunities for drug repurposing: Confirmatory screen for SK-N-SH cells (AID 1347129).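 Further: cells exposed to compound for 48 h before viability read; nearly all actives have a fitted effect of over 60% in size.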 Summed up:
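Cells (500-1,000/well) rested 5 h, then received compounds for 48 h; metabolically active cells were measured by CellTiter-Glo luminescence. Final concentrations spanned up to 46 µM (MIPE, 11-point) or 0.59 nM-46 µM (NPC, 8-point) in primary screens, 11-point in follow-ups.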

The target in a further experiment is Furin (Homo sapiens) (UniProt P09958). In words: Furin counterscreen qHTS for Zika virus inhibitors (AID 1347149). Further: nearly all actives have a fitted effect of over 70% in size. Further: potency means the concentration at half of the fitted maximal effect.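 On activity change, negative = inhibition: purified recombinant full-length human furin enzyme at 5 nM; fluorescence gain from furin cutting a BOC-RVRR-AMC peptide substrate over 15 min; top concentration of the series differs between compounds.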 Summed up: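 Counterscreen measures cleavage of 2 microM BOC-RVRR-AMC, below its ~15 microM Km, by 5 nM full-length human furin at pH 7.0 after a 15-min compound preincubation. Inhibition derives from the 15-min fluorescence increase at 37C.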
Background: The purpose of a counterscreen is to sort out artefacts and off-target activity.

Experiment [3] relates to Zika virus NS2B-NS3 protease (linked construct). In words: Confirmatory screen NINDS AMC qHTS for Zika virus inhibitors (AID 1347152). Further: potency means the concentration at half of the fitted maximal effect; nearly all actives have a fitted effect of over 70% in size. The conditions noted are these: Purified linked NS2B-NS3, AMC substrate fluorescence. Summed up: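 IC50s from 4-parameter Hill fits of percent inhibition, based on AMC fluorescence gain (340/450 nm) over 15 min with 10 microM Bz-Nle-KRR-AMC. Enzyme: 1 nM linked NS2B-NS3 in Tris-HCl pH 8.0; 15-min compound preincubation.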

In experiment [4] the test system is Zika virus NS2B-NS3 protease (unlinked complex). The experiment is described as follows: Confirmatory screen GU AMC qHTS for Zika virus inhibitors (AID 1347153). Further: nearly all actives have a fitted effect of over 70% in size.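 On potency: enzyme at 25 nM with substrate at 10 µM below its Km of 18.3 µM; potency means the concentration at half of the fitted maximal effect.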 Summed up:
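Unlinked NS2B-NS3 complex (25 nM) in 10 mM Tris-HCl pH 8.0, 0.01% Tween 20 preincubated 15 min with compound, then 10 microM Bz-Nle-KRR-AMC (Km 18.3 µM). Fluorescence change over 15 min, normalized, Hill-fitted.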

The nature of experiment [5]: Confirmatory screen NINDS Rhodamine qHTS for Zika virus inhibitors (AID 1347161). Further: nearly all actives have a fitted effect of over 60% in size. Further: potency means the concentration at half of the fitted maximal effect.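 On activity change, negative = inhibition: purified Zika NS2B-NS3 protease with linked NS2B cofactor domain and Rhodamine110 peptide substrate; series mostly up to about 110 µM.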 Put shortly: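 Aprotinin served as in-plate control. Conditions: 25 nM linked NS2B-NS3, pH 8.0 Tris buffer, titrated compounds, 15 min preincubation and 15 min reaction with 1.5 microM Rhod110 substrate at room temperature.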
The nature of experiment [6]: Vero cells viability qHTS for Zika virus inhibitors (AID 1347167). Put shortly:
(§1)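 Luminescent ATP readout (CellTiter Glo) after 30 min at 37 degrees C gives viability; cells in DMEM + 4% FBS were treated 24 to 48 hours with compound, following overnight attachment.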

A short description of experiment [7]: HepG2 cells viability qHTS for Zika virus inhibitors (AID 1347168). Summed up: as §1
Experiment [8] can be described thus: Tertiary RLuc qRT-PCR qHTS assay for Zika virus inhibitors (AID 1347169). Further: top concentration of the series differs between compounds; nearly all actives have a fitted effect of over 55% in size. Put shortly: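 Orthogonal cell-based readout: luminescence measured 1-1.5 hrs after adding live-cell Renilla substrate to Vero cells that had been infected with ZIKV-RLuc (MOI 1-2) post-compound, incubated 48-72 hrs at 37 degrees C.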
(Real-time PCR tracks product formation cycle by cycle.)

Experiment [9] in a line: ZIKV-mCherry secondary qHTS for Zika virus inhibitors (AID 1347158). Further: top concentration of the series differs between compounds. Put shortly:
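Read-out is percent infection: mCherry-positive Vero cells (nuclear-proximal intensity >450 RFU, 3 SD above negative controls) counted by high-content imaging of Hoechst-stained, PFA-fixed wells after 48-72 h with ZIKV-mCherry at MOI 1 and compound.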

Experiment [10] concerns Zika virus NS2B-NS3 protease (linked). In words: 384 well plate NINDS AMC confirmatory qHTS for Zika virus inhibitors (AID 1347163). Further: potency means the concentration at half of the fitted maximal effect; nearly all actives have a fitted effect of over 50% in size. The conditions noted are these: Recombinant NS2B-NS3 protease, Ac-VKTGKR-AMC fluorescence. Summed up:
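Enzyme (5, 30 or 60 nM final) first met test compounds for ~15 min. The AMC-tagged peptide Ac-VKTGKR-AMC followed at 30 microM. Fluorescence was then recorded at 25 min and scaled against no-enzyme and no-inhibitor wells.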

The subject of experiment [11] is Zika virus NS2B-NS3 protease (linked construct). The experiment is described as follows: 384 well plate NINDS Rhodamine confirmatory qHTS for Zika virus inhibitors (AID 1347164). Further: potency means the concentration at half of the fitted maximal effect; nearly all actives have a fitted effect of over 65% in size. The note with it: rhodamine-110 peptide substrate fluorescence. Summed up: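 Fluorescence at 485/538 nm was measured 25 minutes after adding 10 microM Ac-LKRR-Rd substrate, in the dark at room temperature. The protease (5, 30 or 60 nM final) had been preincubated ~15 minutes with compound; aprotinin as control.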

Experiment [12] can be described thus: Confirmatory screen GU Rhodamine qHTS for Zika virus inhibitors qHTS (AID 1347157). Further: nearly all actives have a fitted effect of over 70% in size. Summed up: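 A qHTS format was used, with compound concentrations ranging up to 114 microM. Each compound was preincubated with 25 nM NS2B-NS3 protease, and the substrate was then added at 1.5 microM. Curves were fitted with a 4-parameter Hill model.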
Experiment [13] is described as follows: OV-KATE Cancer Cell Toxicity qHTS against the NCATS CANVASS Library (AID 1347345). Put shortly: (§2)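 ATP content after 72 h treatment, detected by CellTiter-Glo luminescence (15min room-temperature development), reflects cell viability. Wells contained 1000 cells and received compounds at 11 concentrations.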
The nature of experiment [14]: HPAF-II Cancer Cell Toxicity qHTS against the NCATS CANVASS Library (AID 1347346). Further: series mostly up to about 38 µM; nearly all actives have a fitted effect of over 55% in size. Put shortly: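 1000 HPAF-II cells/well; 4 h pre-incubation; 11-pnt compound titration; 72 h, 37 degrees C/5% CO2; CellTiter-Glo, 15 min RT; luminescence read.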
Experiment [15] in a line: UWB1.289 Cancer Cell Toxicity qHTS against the NCATS CANVASS Library (AID 1347347). Further: series mostly up to about 38 µM; nearly all actives have a fitted effect of over 60% in size. Summed up: as §2
The nature of experiment [16]: OV-SAHO Cancer Cell Toxicity qHTS against the NCATS CANVASS Library (AID 1347348). Further: series mostly up to about 38 µM; nearly all actives have a fitted effect of over 55% in size. Summed up: as §2
Experiment [17] is described as follows: Panc-1005 Cancer Cell Toxicity qHTS against the NCATS CANVASS Library (AID 1347349). Further: series mostly up to about 38 µM; nearly all actives have a fitted effect of over 60% in size. Summed up:
as §2

Experiment [18] can be described thus: SW1088 Cancer Cell Toxicity qHTS against the NCATS CANVASS Library (AID 1347350). Further: series mostly up to about 38 µM; nearly all actives have a fitted effect of over 75% in size. Put shortly: as §2
Experiment [19] in a line: U-118MG Cancer Cell Toxicity qHTS against the NCATS CANVASS Library (AID 1347351). Further: series mostly up to about 38 µM. Put shortly:
as §2

Furin (Homo sapiens), sequence (P09958 whole entry, looked up): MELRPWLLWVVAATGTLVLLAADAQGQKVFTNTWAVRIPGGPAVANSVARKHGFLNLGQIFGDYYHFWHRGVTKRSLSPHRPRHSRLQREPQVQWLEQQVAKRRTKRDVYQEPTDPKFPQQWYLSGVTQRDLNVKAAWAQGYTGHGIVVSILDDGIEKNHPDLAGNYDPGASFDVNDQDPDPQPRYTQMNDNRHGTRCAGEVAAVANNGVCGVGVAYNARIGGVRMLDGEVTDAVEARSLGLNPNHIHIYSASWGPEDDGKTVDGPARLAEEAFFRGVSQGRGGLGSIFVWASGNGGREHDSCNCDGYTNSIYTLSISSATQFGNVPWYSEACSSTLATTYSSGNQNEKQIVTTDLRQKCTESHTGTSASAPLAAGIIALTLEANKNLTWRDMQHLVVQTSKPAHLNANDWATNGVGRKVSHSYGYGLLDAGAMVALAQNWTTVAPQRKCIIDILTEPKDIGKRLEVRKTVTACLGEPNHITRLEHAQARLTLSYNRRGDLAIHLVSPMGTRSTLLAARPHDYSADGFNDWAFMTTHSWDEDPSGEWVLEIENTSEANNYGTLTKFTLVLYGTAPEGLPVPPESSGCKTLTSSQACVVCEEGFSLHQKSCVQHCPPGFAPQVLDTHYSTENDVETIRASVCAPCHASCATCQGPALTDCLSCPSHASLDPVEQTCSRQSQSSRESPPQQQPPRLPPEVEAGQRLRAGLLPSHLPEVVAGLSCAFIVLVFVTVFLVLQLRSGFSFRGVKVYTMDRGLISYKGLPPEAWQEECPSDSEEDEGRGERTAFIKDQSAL

Consider `O=C(O)C(S)C(S)C(=O)O` (stereo not given), for which the Potency result in experiment [1] was “inactive”.
Turning to `Cc1cc(=O)[nH]c(=S)[nH]1`, the Potency result in experiment [1] is “inactive”.
Turning to `CCc1cccc(CC)c1NC(=O)CN(CC(=O)O)CC(=O)O`, in experiment [1], the Potency result was “inactive”.
In the case of `Cc1cccc(C)c1NC(=O)CC12CCCN1CCC2`, the Potency entry in experiment [1] is “inactive”.
On to `CC1(C)S[C@@H]2[C@H](NC(=O)C(C(=O)O)c3ccccc3)C(=O)N2[C@H]1C(=O)O` (stereo not given in full), for which the Potency entry in experiment [1] was “inactive”.
Take `CO[C@@]1(NC(=O)C(C(=O)O)c2ccc(O)cc2)C(=O)N2C(C(=O)O)=C(CSc3nnnn3C)CO[C@@H]21` (stereo not given in full): the Potency result in [1] was “inactive”.
For `O=C(NCCCN1CCOCC1)c1ccc(Cl)cc1`, the Potency entry in [1] is “inactive”.
On to `N[C@@H](Cc1ccc(O)cc1)C(=O)O`, for which the activity change, negative = inhibition in experiment [1] was 5.3% [at 6.83 µM].
Consider `CNCc1ccccc1`, for which the Potency entry in experiment [1] was “inactive”.
As to `COc1cc(C(=O)NCCCCCC(=O)O)cc(OC)c1OC`, the outcome in experiment [2] was inactive. Further, the Potency result in [1] was “inactive”.
For `CN1C[C@@H]2C[C@H]1CN2c1cc2c(cc1F)c(=O)c(C(=O)O)cn2C1CC1`, the Potency with Furin (Homo sapiens) is 9.41 µM (active); in experiment [3], 16.7 µM (active); in [4], 16.7 µM (active); in [1], 8.82 µM (active). The Potency result in experiment [5] is “inactive”. Also, the call in experiment [6], in experiment [7] and in [8] was inactive.
For `Cn1c(=O)c2c(ncn2CCO)n(C)c1=O`, the Potency entry in experiment [1] was “inactive”.
For the compound `CCCCCCCC(=O)OCC(COC(=O)CCCCCCC)OC(=O)CCCCCCC`, the Potency result in experiment [1] is “inactive”.
The same measure, in the same setting: to `CCN(CC)C(=O)c1cccc(C)c1` belongs “inactive”; to `CC1CC(OC(=O)c2ccccc2O)CC(C)(C)C1` (stereo not given), “inactive”.
The same measure, in the same setting: to `NC(=O)NC1NC(=O)NC1=O` (stereo not given) belongs “inactive”; to `Nc1ccncc1N`, “inactive”.
For `O=C(O)[C@@H]1[C@H]2C[C@H]3c4[nH]c5ccccc5c4CCN3C[C@@H]2CC[C@@H]1O`, the figures for the Potency (with Furin (Homo sapiens); in [5]) were 21.5 µM (active) and 12.4 µM (active), respectively. Further, the Potency result in experiment [4] is “inactive”. For the same compound, the call in [6], in experiment [7] and in experiment [8] was inactive.
Take `CCCCCCCCCCOc1cc2c(=O)c(C(=O)OCC)c[nH]c2cc1OCC`: the activity change, negative = inhibition in experiment [1] is -1.56% [at 4.99 µM].
For `NC(=O)NS(=O)(=O)c1ccc(N)cc1`, the Potency entry in experiment [1] was “inactive”.
Still for that read-out and setting: with `Cc1cc(O)cc(C)c1Cl` the entry was “inactive”; with `COc1ccc(C(=O)N2CCN(CC(=O)N3CCOCC3)CC2)cc1`, “inactive”; with `Cc1ccc2c(c1)c1c3n2CCNC3CCC1` (stereo not given), “inactive”.
On to `NNc1nnc(NN)c2ccccc12`, for which, in [1], the Potency entry was “inactive”.
With `CCOC(=O)c1cccnc1`, in experiment [1], the Potency result was “inactive”.
As for `CC(=O)OCC(=O)[C@@]1(O)CC[C@H]2[C@@H]3CCC4=CC(=O)C=C[C@]4(C)[C@@]3(F)[C@@H](O)C[C@@]21C`, the result in experiment [2] was inactive. Besides, in experiment [1], the Potency entry is “inactive”.
As to `CC(=O)OCC(COC(C)=O)OC(C)=O`, the Potency entry in [1] is “inactive”.
As to `O=C(O)Cn1c(C(=O)Nc2nc(-c3ccccc3Cl)cs2)cc2ccccc21`, the Potency in [3] is 21.5 µM (active); in experiment [4] it was 24.1 µM (active); in experiment [5], 3.93 µM (active); in [10], 70.8 µM (active); in experiment [11] it was 28.2 µM (active). Moreover, the outcome in [9], in experiment [6], in experiment [7] and in experiment [8] was inactive.
For `O=S1(=O)OC(c2ccc(O)cc2)(c2ccc(O)cc2)c2ccccc21`, the Potency entry in experiment [1] is “inactive”.
With `O=C1CC[C@@H](C(=O)O)N1`, the Potency result in experiment [1] was “inactive”.
For the compound `CC(O)CCCCn1c(=O)c2c(ncn2C)n(C)c1=O` (stereo not given), in experiment [1], the Potency result is “inactive”.
Same read-out and setting: with `NS(=O)(=O)c1cc(-c2nn[nH]n2)c(NCc2cccs2)cc1Cl` the entry was “inactive”.
With `O=C(Cn1ccnc1[N+](=O)[O-])NCc1ccccc1`, the call in [2] was inactive. Moreover, the Potency entry in [1] was “inactive”.
`CCCCCC(C)N` (stereo not given): the Potency entry in experiment [1] was “inactive”.
For `COc1ccccc1Oc1c(NS(=O)(=O)c2ccc(C(C)(C)C)cc2)nc(-c2ncccn2)nc1OCCO`, the Potency entry (with Furin (Homo sapiens); in experiment [1]; in experiment [5]) was “inactive” in each case. In addition, the call in [12] was inactive. The activity change, negative = inhibition in experiment [8] was 14.1% [at 1.74 µM].
In the case of `O=C1C(c2[nH]c3ccccc3c2O)=Nc2ccccc21`, the Potency result in [1] is “inactive”.
Take `C[C@@H]1O[C@@H](OC[C@H]2O[C@@H](Oc3c(-c4ccc(O)c(O)c4)oc4cc(O)cc(O)c4c3=O)[C@H](O)[C@@H](O)[C@@H]2O)[C@H](O)[C@H](O)[C@H]1O`: the call in [13], in experiment [14], in experiment [15], in experiment [16], in [17] and in [18] was inactive. The compound was called inactive in [19].
